Data from PubChem BioAssay (NCATS).
Inconclusive results are not listed. Some structures have more than one record in an assay (separate samples or runs), and their calls can disagree. Activity calls are given as the source filed them. Unless noted, calls follow the shape of the dose curve; as a rule, active = well fitted curve in the direction sought with a large enough effect; inconclusive = small, poorly fitted or top-dose-only effect, or another doubt; inactive = no such curve, though single readings can be large; an effect the other way counts as inactive or inconclusive.

Experiments:
[1] = Cytometry Cell-Based qHTS for Inhibitors of the mTORC1 Signaling Pathway in MEF cells (AID 2668); also: potency is read from the fitted curve at half-maximal effect
In short: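 MEFs (Tsc2-/-, p53-/- stably expressing WT Tsc2) treated 24 h at 37 degree Celsius, fixed, stained with Alexa-488 anti-phospho-rpS6 Ser235/236 and propidium iodide; Acumen laser scanning. Reported as % positive cells, phospho-S6 normalized to PI.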

[2] = Validation screen for small molecules that induce DNA re-replication in MCF 10A normal breast cells (AID 463097); also: nearly all actives have a fitted effect of over 60% in size; also: potency is read from the fitted curve at half-maximal effect
In short: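 MCF 10A cells exposed to compound 48 hr at 37 C, 5% CO2, then Hoechst-stained 40 min. Laser-scanning imaging of nuclear DNA content (405 nm ex, 500-530 nm em); re-replication scored as rise in nuclei with elevated fluorescence intensity.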

[3] = target: Ubiquitin carboxyl-terminal hydrolase 2 (Homo sapiens) (UniProt O75604); assay: qHTS Validation Assay for Inhibitors of Ubiquitin-specific Protease USP2a Using CHOP2 as the Reporter (AID 463106)
Sequence of Ubiquitin carboxyl-terminal hydrolase 2 (Homo sapiens) (O75604 whole entry, looked up): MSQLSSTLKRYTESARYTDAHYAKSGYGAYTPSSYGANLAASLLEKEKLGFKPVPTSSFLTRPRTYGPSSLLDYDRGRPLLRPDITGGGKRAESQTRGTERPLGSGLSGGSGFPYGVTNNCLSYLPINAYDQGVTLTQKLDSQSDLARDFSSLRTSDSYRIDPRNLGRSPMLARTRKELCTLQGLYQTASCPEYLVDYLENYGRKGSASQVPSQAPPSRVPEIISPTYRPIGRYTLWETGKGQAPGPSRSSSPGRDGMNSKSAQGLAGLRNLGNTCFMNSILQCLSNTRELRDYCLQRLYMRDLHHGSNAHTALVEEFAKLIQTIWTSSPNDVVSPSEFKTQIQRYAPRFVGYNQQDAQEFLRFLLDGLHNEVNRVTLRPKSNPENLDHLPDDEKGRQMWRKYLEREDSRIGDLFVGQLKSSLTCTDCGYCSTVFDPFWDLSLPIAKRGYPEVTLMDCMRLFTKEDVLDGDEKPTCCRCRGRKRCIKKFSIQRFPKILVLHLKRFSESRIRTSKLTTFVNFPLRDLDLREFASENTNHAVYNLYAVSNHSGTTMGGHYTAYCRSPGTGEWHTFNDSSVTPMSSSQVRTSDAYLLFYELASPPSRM
In short: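 Inhibition is expressed relative to NEM as the full-inhibition control, with concentration-response curves classed by fit quality, magnitude and activity. Enzyme (USP2 core, 10nM) meets 25nM Ub-CHOP2 after compound preincubation; readings are taken at 60min.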

[4] = target: DNA polymerase III PolC-type (Bacillus subtilis (strain 168)) (UniProt P13267); assay: qHTS Validation Assay for the Inhibitors of DNA Replication in Gram-Positive Bacteria (AID 485295); also: potency is read from the fitted curve at half-maximal effect
Sequence of DNA polymerase III PolC-type (Bacillus subtilis (strain 168)) (P13267 whole entry, looked up): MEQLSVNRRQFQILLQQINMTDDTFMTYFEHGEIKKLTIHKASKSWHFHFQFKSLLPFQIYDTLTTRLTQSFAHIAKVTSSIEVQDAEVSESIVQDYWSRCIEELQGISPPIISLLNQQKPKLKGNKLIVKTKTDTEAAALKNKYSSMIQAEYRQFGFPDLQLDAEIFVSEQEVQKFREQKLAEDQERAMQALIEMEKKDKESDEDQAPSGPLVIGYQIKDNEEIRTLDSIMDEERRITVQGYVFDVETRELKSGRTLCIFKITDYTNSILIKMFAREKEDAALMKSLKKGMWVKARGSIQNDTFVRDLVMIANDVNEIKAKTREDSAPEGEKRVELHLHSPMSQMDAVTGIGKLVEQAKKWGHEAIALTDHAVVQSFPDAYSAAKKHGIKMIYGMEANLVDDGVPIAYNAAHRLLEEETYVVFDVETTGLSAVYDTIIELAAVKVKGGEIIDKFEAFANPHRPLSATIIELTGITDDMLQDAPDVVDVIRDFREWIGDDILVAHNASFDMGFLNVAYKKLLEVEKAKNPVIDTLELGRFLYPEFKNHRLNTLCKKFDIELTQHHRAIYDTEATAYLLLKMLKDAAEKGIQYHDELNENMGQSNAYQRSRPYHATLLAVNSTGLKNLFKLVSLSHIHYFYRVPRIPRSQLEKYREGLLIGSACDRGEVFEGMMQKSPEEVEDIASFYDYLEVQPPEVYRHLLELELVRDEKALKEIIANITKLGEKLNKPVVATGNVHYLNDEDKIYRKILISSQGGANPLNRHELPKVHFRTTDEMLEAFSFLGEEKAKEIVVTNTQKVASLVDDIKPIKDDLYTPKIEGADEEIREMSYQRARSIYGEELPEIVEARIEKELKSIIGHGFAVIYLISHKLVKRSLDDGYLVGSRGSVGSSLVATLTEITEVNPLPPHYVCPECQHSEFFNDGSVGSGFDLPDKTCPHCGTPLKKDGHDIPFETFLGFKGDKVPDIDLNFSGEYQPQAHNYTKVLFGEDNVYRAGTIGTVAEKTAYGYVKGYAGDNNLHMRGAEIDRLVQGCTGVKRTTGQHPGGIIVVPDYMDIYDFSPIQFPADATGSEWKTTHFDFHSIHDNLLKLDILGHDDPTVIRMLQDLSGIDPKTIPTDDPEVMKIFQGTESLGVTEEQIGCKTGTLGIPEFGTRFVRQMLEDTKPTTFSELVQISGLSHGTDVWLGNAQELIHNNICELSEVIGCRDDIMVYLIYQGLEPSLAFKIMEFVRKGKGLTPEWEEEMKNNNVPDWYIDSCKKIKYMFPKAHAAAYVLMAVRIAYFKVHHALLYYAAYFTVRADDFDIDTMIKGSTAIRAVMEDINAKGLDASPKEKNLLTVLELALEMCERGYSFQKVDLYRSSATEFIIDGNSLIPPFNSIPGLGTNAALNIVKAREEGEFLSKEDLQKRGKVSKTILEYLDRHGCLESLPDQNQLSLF
In short: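 Reconstituted B. subtilis Pol III holoenzyme (PolC, beta clamp, SSB, primase) preincubated with compound, then M13Gori single-stranded circular template with dNTPs/NTPs added; room temperature reaction. Stopped with EDTA/PicoGreen; dsDNA fluorescence read, EDTA as full-inhibition control.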

[5] = target: Tumor susceptibility gene 101 protein (Homo sapiens) (UniProt Q99816); assay: qHTS Validation Assay for Iinhibitors of HIV-1 Budding by Blocking the Interaction of PTAP/TSG101 (AID 485342; calls by dose curve)
Sequence of Tumor susceptibility gene 101 protein (Homo sapiens) (Q99816 whole entry, looked up, the tested form may be a part): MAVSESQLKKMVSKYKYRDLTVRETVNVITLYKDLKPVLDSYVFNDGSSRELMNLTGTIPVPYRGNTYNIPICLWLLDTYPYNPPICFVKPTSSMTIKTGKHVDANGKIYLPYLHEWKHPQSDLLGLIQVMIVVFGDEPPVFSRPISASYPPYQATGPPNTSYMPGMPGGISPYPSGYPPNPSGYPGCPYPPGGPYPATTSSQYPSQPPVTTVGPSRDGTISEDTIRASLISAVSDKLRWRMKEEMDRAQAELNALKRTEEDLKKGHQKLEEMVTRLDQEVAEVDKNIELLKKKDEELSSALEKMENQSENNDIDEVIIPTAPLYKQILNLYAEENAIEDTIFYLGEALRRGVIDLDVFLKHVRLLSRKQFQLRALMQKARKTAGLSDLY
In short: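 Tsg101 binding domain (10 uM) with FITC-labeled PTAP peptide (50 nM) in HEPES pH 7.5 buffer, 20 min at r.t. with compounds. Binding measured by fluorescence polarization.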

[6] = qHTS Validation Assay to Find Inhibitors of Chronic Active B-Cell Receptor Signaling (AID 485345; active = well fitted curve in the direction sought with a large enough effect in the main read-out, with a control signal flat, not every such curve was filed as active; also: potency is read from the fitted curve at half-maximal effect)
In short: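 TMD8 ABC-DLBCL cells with dox-inducible green luciferase–IκBα fusion and red native luciferase; compounds 46 uM–3 nM, 4 h at 37C with doxycycline in 0.5% FBS IMDM. Green/red ratio normalized to basal and 10 uM MG-132.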

[7] = target: Beta-2 adrenergic receptor (Homo sapiens) (UniProt P07550); assay: qHTS validation assay of beta-arrestin-biased ligands of beta2-adrenergic receptor (AID 485366)
Sequence of Beta-2 adrenergic receptor (Homo sapiens) (P07550 whole entry, looked up): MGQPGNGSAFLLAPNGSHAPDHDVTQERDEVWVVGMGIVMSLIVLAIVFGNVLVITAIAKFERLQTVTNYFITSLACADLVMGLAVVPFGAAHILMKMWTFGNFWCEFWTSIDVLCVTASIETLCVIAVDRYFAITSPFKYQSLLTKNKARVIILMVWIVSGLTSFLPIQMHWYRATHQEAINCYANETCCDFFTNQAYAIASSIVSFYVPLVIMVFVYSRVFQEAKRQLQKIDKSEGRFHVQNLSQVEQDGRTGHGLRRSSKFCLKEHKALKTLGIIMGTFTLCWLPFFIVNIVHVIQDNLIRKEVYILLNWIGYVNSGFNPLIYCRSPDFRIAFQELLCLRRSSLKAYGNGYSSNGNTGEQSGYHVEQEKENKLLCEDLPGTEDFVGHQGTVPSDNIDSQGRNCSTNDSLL
In short: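 qHTS, Tango cells, 1500 cells/well, DMEM + 1% FBS. Cpd 18 hr at 37 degrees C. Luciferin/ATP/CoA detection mix, 15 min RT, luminescence read. %Activity from corrected signal; CRC fit, curve class.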

[8] = target: ATP-dependent 6-phosphofructokinase (Trypanosoma brucei brucei) (UniProt O15648); assay: qHTS Validation Assay to Find Inhibitors of T. brucei phosphofructokinase (AID 485368)
In short: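 Luminescent ADP detection measures PFK turnover of fructose-6-phosphate (0.5 mM) with ATP (0.1 mM) at pH 8.0. Reaction runs 45 min at room temperature with 1.25 nM enzyme; inhibitors tested as titrations up to 57 uM.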

[9] = Quantitative high throughput screen for delayed death inhibitors of the malarial parasite plastid, 96 hour incubation (AID 488745); also: nearly all actives have a fitted effect of over 70% in size; also: potency is read from the fitted curve at half-maximal effect
In short: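 Decreased firefly luciferase luminescence indicates inhibited growth of reporter-integrated P. falciparum after two generations (96 h, 37 C, 5% CO2). Infected erythrocytes at 0.1% parasitemia, 2% hematocrit, in Albumax-supplemented RPMI 1640.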

[10] = Quantitative high throughput screen for delayed death inhibitors of the malarial parasite plastid, 48 hour incubation (AID 488752); also: nearly all actives have a fitted effect of over 65% in size; also: potency is read from the fitted curve at half-maximal effect
In short: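 One-generation (48 h) growth assay: a decrease in luciferase signal from an integrated reporter in P. falciparum-infected red cells (0.1% parasitemia, 2% hematocrit) after compound exposure at 37 C indicates parasite inhibition.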

[11] = target: Thioredoxin reductase 1, cytoplasmic (Rattus norvegicus) (UniProt O89049); assay: qHTS Assay for Substrates of Mammalian Selenoprotein Thioredoxin Reductase 1 (TrxR1) (AID 488772);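 also: series mostly up to about 57 µM; a drop in NADPH fluorescence below the no-compound background marks a TrxR1 substrate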
Sequence of Thioredoxin reductase 1, cytoplasmic (Rattus norvegicus) (O89049 whole entry, looked up): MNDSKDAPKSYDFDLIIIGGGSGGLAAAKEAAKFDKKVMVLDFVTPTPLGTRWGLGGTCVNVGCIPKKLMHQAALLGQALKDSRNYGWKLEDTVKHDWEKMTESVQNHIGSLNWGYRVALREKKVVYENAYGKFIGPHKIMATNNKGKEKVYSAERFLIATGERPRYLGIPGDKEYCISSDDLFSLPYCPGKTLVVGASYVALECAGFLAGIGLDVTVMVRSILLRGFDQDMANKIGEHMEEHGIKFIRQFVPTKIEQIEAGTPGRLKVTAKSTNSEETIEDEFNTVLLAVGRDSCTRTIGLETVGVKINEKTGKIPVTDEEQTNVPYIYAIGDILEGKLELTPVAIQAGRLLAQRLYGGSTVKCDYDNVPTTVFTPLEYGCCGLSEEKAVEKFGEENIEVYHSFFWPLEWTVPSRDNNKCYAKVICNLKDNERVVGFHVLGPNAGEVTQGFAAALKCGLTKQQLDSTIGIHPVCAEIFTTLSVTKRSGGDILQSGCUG
In short: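 In this dual-purpose format, potential substrates are identified from the first fluorescence read after selenite addition, not from the 8-minute delta. Rat enzyme is preincubated with NADPH and then with compound at ~22 deg C.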

[12] = target: Thioredoxin reductase 1, cytoplasmic (Rattus norvegicus) (UniProt O89049); assay: qHTS Assay for Inhibitors of Mammalian Selenoprotein Thioredoxin Reductase 1 (TrxR1) (AID 488773); conditions: Potency: inhibition; also: nearly all actives have a fitted effect of over 40% in size; also: potency is read from the fitted curve at half-maximal effect
In short: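 Inhibition is scored from the loss of NADPH fluorescence between first and last reads of an 8-min kinetic run. Selenite (400 uM) was the substrate, added after 15 min compound preincubation at room temperature.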

[13] = target: Flap endonuclease 1 (Homo sapiens) (UniProt P39748); assay: qHTS Validation Assay for the Inhibitors of Human Flap endonuclease 1 (FEN1) (AID 488816); also: potency is read from the fitted curve at half-maximal effect
In short: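 Steps: add FEN1 (10 nM reagent) or buffer only; pin compounds; hold 15 min at room temperature; start with substrate, 50 nM final; read at 0 and 15 min; correct, normalize and fit a four-parameter Hill curve.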

[14] = target: M-phase phosphoprotein 8 (Homo sapiens) (UniProt Q99549); assay: qHTS Validation Assay for Inhibitors for MPP8 Chromodomain Interactions with Methylated Histone Tails (AID 488949); also: nearly all actives have a fitted effect of over 55% in size; also: potency is read from the fitted curve at half-maximal effect
In short: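 MPP8 (50 nM) was pre-bound to 50 nM biotinylated H3(1-18)K9me3 peptide in PBS pH 7.4 with 0.01% Tween-20. Compounds were then added for 30 min at room temperature, and complex disruption was read by AlphaScreen with streptavidin donor and nickel-chelate acceptor beads.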

[15] = target: Chromobox protein homolog 1 (Homo sapiens) (UniProt P83916); assay: qHTS Validation Assay for Inhibitors of HP1-beta Chromodomain Interactions with Methylated Histone Tails (AID 488953); also: nearly all actives have a fitted effect of over 50% in size; also: potency is read from the fitted curve at half-maximal effect
Sequence of Chromobox protein homolog 1 (Homo sapiens) (P83916 whole entry, looked up): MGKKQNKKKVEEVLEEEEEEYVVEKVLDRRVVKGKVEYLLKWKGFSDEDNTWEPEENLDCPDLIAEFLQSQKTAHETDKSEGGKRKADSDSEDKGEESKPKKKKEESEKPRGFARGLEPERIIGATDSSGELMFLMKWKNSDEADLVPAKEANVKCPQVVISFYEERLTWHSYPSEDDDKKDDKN
In short: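 AlphaScreen proximity signal from streptavidin donor and nickel chelate acceptor beads (final 10 ug/mL) after 30 min dark incubation. Compounds had 30 min at room temperature with preformed complex of 50 nM HP1-beta and 50 nM b-H3(1-18)K9me3 in PBS pH 7.4 with 0.01% Tween-20.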

[16] = target: Methanococcus maripaludis chaperonin (MmCpn) (UniProt Q6LX38); assay: High-Throughput Screening for Modulators of Cytosolic Chaperonin Activity: MmCpn Primary Screen (AID 488978);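 also: 50 nM MmCpn enzyme hydrolysing 30 µM ATP at 37 °C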
In short: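 MmCpn at 50 nM final was preincubated 5 min at RT with compound. ATP was then added at 30 uM final for 10 min at 37 C. ADP formed was detected by Transcreener HTRF (665/590 nm).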

[17] = target: Transient receptor potential cation channel subfamily V member 1 (Homo sapiens) (UniProt Q8NER1); assay: HTS Assay for Compounds that Act as Enhancers of the Vanilloid Receptor 1 (AID 488979)
Sequence of Transient receptor potential cation channel subfamily V member 1 (Homo sapiens) (Q8NER1 whole entry, looked up): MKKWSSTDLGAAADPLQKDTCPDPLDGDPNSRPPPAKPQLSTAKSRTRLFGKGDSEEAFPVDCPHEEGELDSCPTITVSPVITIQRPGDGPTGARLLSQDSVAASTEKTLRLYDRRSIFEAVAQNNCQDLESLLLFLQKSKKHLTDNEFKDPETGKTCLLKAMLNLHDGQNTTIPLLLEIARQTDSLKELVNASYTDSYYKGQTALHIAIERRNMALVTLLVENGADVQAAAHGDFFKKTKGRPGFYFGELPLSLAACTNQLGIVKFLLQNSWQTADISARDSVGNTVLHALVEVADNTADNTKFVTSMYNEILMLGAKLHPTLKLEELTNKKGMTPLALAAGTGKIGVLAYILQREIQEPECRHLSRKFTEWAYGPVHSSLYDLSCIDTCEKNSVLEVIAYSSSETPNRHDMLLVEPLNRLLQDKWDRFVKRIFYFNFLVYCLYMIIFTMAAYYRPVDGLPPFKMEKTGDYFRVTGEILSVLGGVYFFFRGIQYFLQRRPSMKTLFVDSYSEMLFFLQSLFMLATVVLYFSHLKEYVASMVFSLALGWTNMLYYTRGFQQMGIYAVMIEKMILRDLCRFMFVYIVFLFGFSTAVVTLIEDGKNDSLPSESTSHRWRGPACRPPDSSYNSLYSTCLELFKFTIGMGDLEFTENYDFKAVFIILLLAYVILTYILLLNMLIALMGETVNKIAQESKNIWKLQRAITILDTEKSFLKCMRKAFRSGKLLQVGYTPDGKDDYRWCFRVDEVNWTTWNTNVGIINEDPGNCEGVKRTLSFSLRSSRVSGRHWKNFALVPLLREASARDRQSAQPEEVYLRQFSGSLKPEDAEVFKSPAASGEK
In short: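 TRPV1-expressing cells loaded with Fluo-8 calcium dye; compounds added and calcium influx read kinetically for 3 min (agonist phase), then capsaicin at EC20 added and read 2 min more for enhancement. Fluorescence ex 480/em 520 nm.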

[18] = target: Thyrotropin receptor (Homo sapiens) (UniProt P16473); assay: qHTS Assay for Antagonists of the Thyroid Stimulating Hormone Receptor (AID 488980); also: series mostly up to about 58 µM
In short: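 TSHR-transfected HEK293 cells (2000/well) in HEPES-buffered HBSS with 70 uM RO 20-1724 were stimulated with 4 nM TSH (EC80, final) in the presence of compound. cAMP was measured by HTRF competition after lysis and 30 min at RT.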

[19] = target: D(1A) dopamine receptor (Homo sapiens) (UniProt P21728); assay: HTS Assay for Allosteric Agonists of the Human D1 Dopamine Receptor: Primary Screen for Agonists (AID 488981)
Sequence of D(1A) dopamine receptor (Homo sapiens) (P21728 whole entry, looked up): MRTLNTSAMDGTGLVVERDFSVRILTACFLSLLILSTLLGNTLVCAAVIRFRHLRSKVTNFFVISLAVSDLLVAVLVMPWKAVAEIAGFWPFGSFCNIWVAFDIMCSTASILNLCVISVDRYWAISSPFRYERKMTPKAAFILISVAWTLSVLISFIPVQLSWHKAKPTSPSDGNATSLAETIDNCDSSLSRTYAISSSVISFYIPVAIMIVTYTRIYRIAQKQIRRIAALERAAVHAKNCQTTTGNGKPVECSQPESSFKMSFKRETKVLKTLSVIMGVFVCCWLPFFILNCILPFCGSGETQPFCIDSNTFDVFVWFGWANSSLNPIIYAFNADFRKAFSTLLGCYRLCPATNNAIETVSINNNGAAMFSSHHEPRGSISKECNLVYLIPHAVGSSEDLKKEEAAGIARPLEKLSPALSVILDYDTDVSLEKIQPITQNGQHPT
In short: (§1)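 Tetracycline-induced HEK293 T-REx cells force-coupled to calcium signalling were incubated overnight at 30 C and dye-loaded at room temperature. Calcium flux over 180 s after compound addition flagged agonists; a further 180 s read after EC20 dopamine flagged potentiators.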

[20] = target: D(1A) dopamine receptor (Homo sapiens) (UniProt P21728); assay: HTS Assay for Allosteric Agonists of the Human D1 Dopamine Receptor: Primary Screen for Potentiators (AID 488982); also: potency is read from the fitted curve at half-maximal effect
In short: as §1

Measured: Potency

CC1(C)NC(=O)N(c2ccc([N+](=O)[O-])c(C(F)(F)F)c2)C1=O
inactive: all assays above

CC(=O)O[C@H]1C(=O)[C@@]2(C)C([C@H](OC(=O)c3ccccc3)[C@]3(O)C[C@H](OC(=O)[C@H](O)[C@@H](NC(=O)c4ccccc4)c4ccccc4)C(C)=C1C3(C)C)[C@]1(OC(C)=O)CO[C@@H]1C[C@@H]2O (some centres not stated)
active: [2] 0.0224 µM | [9] 0.117 µM | [10] 0.117 µM
not listed: [1]
inactive: all other assays above

O=C(O)c1cccnc1Nc1cccc(C(F)(F)F)c1
not listed: [2] | [6] | [8] | [18]
inactive: all other assays above

O=c1c(O)c(-c2ccc(O)cc2O)oc2cc(O)cc(O)c12
active: [4] 18.9 µM | [13] 2.38 µM | [14] 39.8 µM | [15] 39.8 µM
not listed: [3] | [8] | [17] | [20]
inactive: all other assays above

O=C1NC(=O)C(c2ccccc2[N+](=O)[O-])=C1Nc1ccc(O)c(Cl)c1
active: [12] 2.67 µM | [13] 18.9 µM | [14] 56.2 µM | [15] 35.5 µM | [20] 5.17 µM
not listed: [2] | [8] | [9]
inactive: all other assays above

Oc1ccc(-c2nc(-c3ccc(F)cc3)c(-c3ccncc3)[nH]2)cc1
31.6 µM (active) and inactive: [14]
active: [15] 56.2 µM
not listed: [2] | [6]
inactive: all other assays above

C[C@@H](N)C1CCC(C(=O)Nc2ccncc2)CC1 (some centres not stated)
not listed: [8]
inactive: all other assays above

NCCCCNCCCN
inactive: all assays above

O=c1cc(N2CCOCC2)oc2c(-c3ccccc3)cccc12
active: [1] 4.65 µM | [6] 2.59 µM | [15] 26.7 µM
not listed: [2] | [8] | [9]
inactive: all other assays above
